# Experimental data as given in PubChem BioAssay AID1628 (Sanford-Burnham Center for Chemical Genomics, 2009).
# Screen size: about 190,000 compounds; about 930 (0.49%) were called active. This is one part of the list. Measured potencies and affinities stand elsewhere. Unmarked numbers belong to inactive results.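 Rule for the calls: active = z-score of insulin promoter reporter brightness in nuclei below -3 at 5 µM, with at least 500 cells counted; inconclusive = wells with under 500 cells, flagged as toxic or sparse; inactive = the rest.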
# Experiment: insulin promoter down-regulators in MIN6 cells, imaging, high-content screening, mouse beta cells (AID 1628)
# Conditions: MIN6 insulin promoter GFP reporter, at 5 µM, active compounds read low
row,SMILES,z-score
1,CCN(C#N)c1nc(NC(C)C)nc(NC(C)C)n1,-6.16 (active)
2,CCOCCCNc1nc2c(C)cccn2c(=O)c1/C=C1\SC(=S)N(CC(C)C)C1=O,4.38
3,O=C(COc1ccccc1)N1CCN=C1c1ccccc1,3.07
4,CN(C)c1ccc(/C=C(/C#N)C(=O)NCc2ccccc2)o1,16.1
5,O=C(NCCCCc1ccccc1)c1ccc(Br)o1,1.07
6,Nc1ccc(-c2nc3nc(N)nc(N)c3nc2-c2ccc(N)cc2)cc1,4.9
7,C=CCn1c(C)cc(C(=O)CSc2nnc(-c3cccc(S(=O)(=O)N(CC)CC)c3)o2)c1C,-3.66 (active)
8,CCS(=O)(=O)N1Cc2ccccc2CC1C(=O)OCC(=O)Nc1ccc(C)cc1 (stereo unspecified),5.05
9,O=C(/C=C/c1ccco1)Oc1cc(Br)cc(/C=N/NC(=O)c2ccccc2O)c1,-4.99 (active)
10,O=C(NC1CCCC1)c1c[nH]c2ccc(F)cc2c1=O,-3.28 (active)
11,CNC(=S)Nc1ccc([N+](=O)[O-])cc1,4.22
12,O=C1S/C(=C\c2ccc(N3CCOCC3)o2)C(=O)N1Cc1ccc(F)cc1,8.79
13,COc1cc(C(c2sc3nc(C)nn3c2O)N2CC(C)CC(C)C2)cc(OC)c1OC (stereo unspecified),0.98
14,CC(=O)Nc1sc2c(c1CN1CCN(c3ccccn3)CC1)CCCC2,-1.66
15,Cc1cccc(N=CC=C2OC(C)(C)C(C)(C)O2)c1,-4.14 (active)
16,CN(CCC#N)C(=O)COC(=O)c1ccc(Cl)c(S(N)(=O)=O)c1,-5.92 (active)
17,Clc1ccccc1CN(Cc1ccccc1)C(c1cccs1)c1nnnn1C1CCCC1 (stereo unspecified),-6.23 (active)
18,CC(=O)c1c(C)[nH]c(C(=O)OCC(=O)Nc2ccc(Cl)cc2[N+](=O)[O-])c1C,-3.98 (active)
19,O=C1c2cccc3c(O)ccc(c23)C(=O)N1Cc1ccco1,12.8
20,CC(Sc1ccccc1)C(=O)NN=C1CCCCCC1 (stereo unspecified),8.07
21,COc1ccccc1NC(=O)Cn1cc(C(=O)c2ccco2)c2ccccc21,-4.69 (active)
22,COc1ccc(NC(=S)N(CCCN2CCOCC2)C(C)c2cc3cccc(OC)c3o2)cc1 (stereo unspecified),2.54
23,Cc1cc(/C=C2/C(=O)N(C)C(=S)N2C)ccc1N1CCCC1,15.4
24,Cc1cc(C)cc(N(CC(=O)Nc2cccc(C)n2)S(=O)(=O)c2c(C)noc2C)c1,2.42

row,SMILES,z-score
1,CN(c1cccc(Cl)c1)S(=O)(=O)c1cccc(C(=O)NC2=NCCS2)c1,3.48
2,O=C(O)c1ccccc1N/N=C/c1c(Sc2nnnn2-c2ccccc2)nc2ccccn2c1=O,9.93
3,COc1ccccc1OCC(O)Cn1c(=N)n(CCN2CCCCC2)c2ccccc21 (stereo unspecified),-5.05 (active)
4,Cc1cc(F)c(F)c(C(=O)N2CCOCC2)c1,1.59
5,CCCCSc1cc(C)nc2ncnn12,0.8
6,c1cc2c3c(cccc3c1)NC1(CCCCCC1)N2,-4.13 (active)
7,C=CCNC(=O)/C(=C\c1ccc(Br)cc1)NC(=O)c1ccccc1OC,3.42
8,Cc1ccccc1-n1c(=O)c2ccccc2n(CC(=O)NCc2ccco2)c1=O,3.06
9,C=CCn1c(SCc2c(C)noc2C)nc2sc3c(c2c1=O)CCCCC3,-4.19 (active)
10,Cc1ccc(-c2cc(-c3ccco3)c3c(N)c(C(=O)NN)oc3n2)cc1,3.03
11,COc1ccc(C(=O)Nc2ccc3nc(C)sc3c2)cc1OC,1.51
12,CN(C)/C=N/c1sc2c(c1C#N)CCC2,-0.51
13,O=C(NCc1ccccn1)c1ccc(Cn2cc(Br)cn2)o1,-3.96 (active)
14,Cc1nc(NC(=O)COC(=O)CCS(=O)(=O)c2ccccc2Cl)c(Cl)cc1Cl,4.24
15,Cc1ccc(S(=O)(=O)c2nc(-c3cccs3)oc2NCCCN(C)C)cc1,-5.47 (active)
16,CCC(=O)N1c2ccccc2C(N(C(C)=O)c2ccccc2)CC1C (stereo unspecified),0.92
17,COC(CNC(=O)c1ccc(Cn2c(=S)[nH]c3cc4c(cc3c2=O)OCO4)cc1)OC,3.48
18,COc1ccc(C2C(C(C)=O)=C(C)N=c3s/c(=C\c4cc(C)n(C)c4C)c(=O)n32)c(OC)c1 (stereo unspecified),8.76
19,CCOC(=O)c1cnn(-c2cc(C)nc3c(-c4ccccc4)cnn23)c1N,3.62
20,COc1ccccc1N1CCN(c2cc(C)nc3nc(C)nn23)CC1,1.58
21,CCc1ccc2[nH]c(=O)c(CN(Cc3nnnn3C3CCCC3)C3CCCCC3)cc2c1,-3.09 (active)
22,COc1ccc(C2C(=O)c3ccccc3C2=O)cc1OC,3.02
23,O=C(NNC(=O)c1cccnc1)NC12CC3CC(CC(C3)C1)C2,-3.86 (active)
24,Cc1cc(N2CCCC2)ccc1/C=C1\NC(=S)N(C)C1=O,10.4

row,SMILES,z-score
1,COC(=O)c1ccc(Cl)c(-c2ccc(/C=N/NC(=O)Nc3ccccc3)o2)c1,-3.3 (active)
2,COc1cccc(NC(=O)N2CCCC2C(=O)NC(C)C)c1 (stereo unspecified),-5.72 (active)
3,CCN(CC)c1ccc(C(=O)N/N=C/c2ccc(N3CCOCC3)cc2)cc1,3.38
4,Cc1nnc(NC(=O)c2sc3nc(-c4cccs4)cc(C(F)(F)F)c3c2N)s1,15.1
5,CC(C)Cn1c(=O)c2c(nc3n2CCCN3CCc2ccccc2)n(C)c1=O,-4.13 (active)
6,Cc1ccc(OCCn2nc3ccccc3n2)c(C)c1,-6.61 (active)
7,Cc1cc(C)nc(SCC(=O)Nc2ccc(N3CCOCC3)c(Cl)c2)n1,-11 (active)
8,CCN(CC)c1ccc(/C=C(/C#N)C(=O)NC(C)C)o1,6.43
9,O=C1S/C(=C\c2ccc(N3CCOCC3)o2)C(=O)N1c1ccccc1,12.7
10,Cc1ccc(N2C(=O)c3cccc4c(N5CCN(C)CC5)ccc(c34)C2=O)c2cccnc12,5.89
11,O=C(NCCCn1ccnc1)/C(=C/c1ccco1)NC(=O)c1cccs1,3.41
12,Cc1cc2c(ncn2C)c(NS(=O)(=O)c2ccccc2Cl)c1C,-4.59 (active)
13,OC(COc1ccc2c(c1)CCC2)Cn1cnc2ccccc21 (stereo unspecified),-4.14 (active)
14,O=c1ccc(NS(=O)(=O)c2ccccc2)cn1Cc1ccc(Cl)c(Cl)c1,4.35
15,COc1ccc(CCNc2ncnc3cc(OC)c(OC)cc23)cc1OC,-3.22 (active)
16,CCOC(=O)c1[nH]c2ccc(OC)cc2c1NS(=O)(=O)c1ccc(Cl)s1,-4.98 (active)
17,COC(CNC(=O)CSCc1nc(-c2ccc(SC)cc2)oc1C)OC,2.32
18,COCCNC(=O)Cc1ccc(F)cc1,3.03
19,CCOC(=O)c1c(C)c(C(=O)NC2CCCCC2)c(C)n1CC,-3.91 (active)
20,O=C(c1cc([N+](=O)[O-])ccc1N1CCCC1)N1CCCC1,3.06
21,Cc1ccc(-c2cc(N)n(-c3ccccc3)n2)cc1,5.28
22,CCCCN1C(=O)/C(=C/C=C2/CC(C)(C)CN2C)SC1=S,16.2
23,COc1ccc(OC)c(/C(O)=C/C(=O)C(=O)Nc2cc(C)cc(C)c2)c1,-5.01 (active)
24,Cc1nc2c(ccc3nc(NC(=O)C4CC4)sc32)s1,2

row,SMILES,z-score
1,CCOc1ccc(NC(=O)Cn2c(=O)oc3ccccc32)cc1,3.64
2,COC(=O)c1sc2nc(-c3ccccc3)nc(N3CCN(C)CC3)c2c1C,-4.28 (active)
3,CN1C=CC2=C(C#N)C(N)C(C#N)(C#N)C(c3ccccc3)C2C1 (stereo unspecified),10.1
4,CCOC(=O)Cn1c(=N)n(CCOc2cccc(C)c2)c2ccccc21,-4.7 (active)
5,COc1cccc(N2CCN(c3ncccn3)CC2)c1,3.1
6,CC(=O)c1c(COC(=O)c2ccncc2)nc2ccccc2[n+]1[O-],4.18
7,CCOC(=O)c1nnn(-c2nonc2N)c1CN1CCCCCC1,0.52
8,COc1ccc(N=C2NC(=O)S/C2=C\c2ccc(N(C)C)cc2)cc1,3.4
9,O=[N+]([O-])c1ccc(N/N=C/c2sc(N3CCOCC3)nc2-c2ccccc2)c(S(=O)(=O)Nc2ccccc2Cl)c1,13.1
10,O=C1c2ccccc2-n2c1nc1ccccc1c2=O,-2.2
11,Cc1ccc(C(OCC(O)CNC(C)c2ccccc2)c2ccccc2)cc1 (stereo unspecified),-3.13 (active)
12,COc1ccccc1NC(=O)/C=C1\SCC(=O)N1C,4.67
13,CC(C)Sc1nc(SCC(=O)NCc2ccco2)c2c3c(sc2n1)COC(C)(C)C3,-3.28 (active)
14,CCCCCCc1cc2cc(-c3nnc(-c4ccccc4O)o3)c(=O)oc2cc1O,7.49
15,CC(=O)NC(c1ccc(Cl)cc1)c1c(O)ccc2ccc(O)cc12 (stereo unspecified),10.6
16,CCCCC(=O)NC(c1cccs1)c1cc(Cl)c2cccnc2c1O (stereo unspecified),-5.86 (active)
17,CCOc1cc(/C=N/Nc2nc3ccccc3[nH]2)cc(Br)c1OCC(=O)N(C)C,-3.72 (active)
18,CC(=O)OCCCN1C(=O)c2ccc(Br)cc2C1=O,1.19
19,CCCCc1nnc(NC(=O)CSc2nc(O)c(Cc3ccccc3)c(=O)[nH]2)s1,2.27
20,CC(C)COC(=O)c1nnsc1NC(=O)Nc1ccccc1,-3.85 (active)
21,COc1cc(OC)c(OC)cc1/C=C1\Oc2cc(OS(C)(=O)=O)ccc2C1=O,5.02
22,CC(C)CNC(=O)CSc1nnc(-c2cccc(S(=O)(=O)N3CCCCC3)c2)o1,4.75
23,NC(=O)c1c[nH]c2ccccc12,-0.45
24,CC(=O)Nc1nc(-c2ccc(Br)s2)cs1,5.02
